Data: a collection of fitness landscapes (doi:10.1016/j.celrep.2020.107928)
Over roughly 81,000 sequences, “one-hybrid fitness for binding parS DNA” has its median near -0.17; the highest 2% begin near 0.51. Only a selection was taken, and the highest values are over-represented in it overall.

B1: Caulobacter ParB omega fusion; a variant is named by its letters at X, in order, B8GW30 (parent)
chain: MESVVVGEPGMSEGRRGLGRGLSALLGEVDAAPAQAPGEQLGGSREAPIEILQRNPDQPRRTFREEDLEDLSNSIREKGVLQPILVRPSPDTAGEYQIVAGERAWRAAQRAGLKTVPIMVRELDDLAVLEIGIIENVQRADLNVLEEALSYKVLMEKFERTQENIAQTIGKSXSHVANXMRLLXLPDEVQSYLVSGELTAXHARAIAAAADPVALAKQIIEGGLSVRETEALARKAPNLSAGKSKGGRPPRVKDTDTQALESDLSSVLGLDVSIDHRGSTGTLTITYATLEQLDDLCNRLTRGI

Variants of: B1
Experiment: one-hybrid fitness for binding parS DNA (scaled: cognate 1, non-cognate 0); higher = stronger binding
Settings: with parS DNA site
Outline: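 Pre- and post-selection plasmids were Illumina-sequenced, three replicate libraries were pooled, and any variant with under 10 reads was removed. The libraries were Caulobacter ParB with four specificity codons randomised, selected in E. coli USO through a HIS3 reporter whose site is 19 bp from the promoter. Cells grew 48 hours at 37°C on M9 without histidine, with 0.1 mM IPTG and 5 mM 3-AT. Fitness is the log change in variant-to-wild-type read ratio, rescaled against cognate and non-cognate.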

one-hybrid fitness for binding parS DNA, 0.39:
RIMN

one-hybrid fitness for binding parS DNA, 0.986:
RIMC

one-hybrid fitness for binding parS DNA, 0.822:
RTPS

one-hybrid fitness for binding parS DNA, 0.925:
RYAC

one-hybrid fitness for binding parS DNA, 0.461:
RSTN

one-hybrid fitness for binding parS DNA, 0.242:
RNKF

one-hybrid fitness for binding parS DNA, 0.967:
RHDS
RHTG

one-hybrid fitness for binding parS DNA, ≤ 0.2:
APQT
KERF
LPLK
GVFL
VTMY
RDTG
RTPH
RTYP
RTSD
RTYD
NVPD
TDEP
APNE
FINR
PGNR
YRNV
PVLC
WSCE
QCQH
RTHD
RTHH
RYAK
RYFK
RYFQ
PLPR
RSYD
RPYC
RDYC
RPNC
RDNC
RSNQ
KDHC
ISLY
LALC
LFYG
TPSE
GIAA
MCGR
RPRC
RDRC
RSDD
REDC
RPDC
AHPR
NQNV
QPDY
SCMC
LKGL
CAST
INPC
ETLI
FWGR
RHDP
RHDH
RHND
RHNH
SDHS
QQDM
MDNG
EESV
LGER
RQGL
RITP
RLTQ
RLTD
RITD
RPTG
RRTK
QTKN
DQEG
NHEC
QCPT
IMKR
GAMN
LESA
LGIT
SQRC
GQLN
NPSA
GPFR
RHTK
RHTD
RMTK
RKTR
NFTG
DFTG
RKTK
ARLR
MAAN
VTYC
VAAS
WVLT
IAPF
QMYC
YLQA
IPAC
RSTP
RTTR
VSEV
PLGR
SLYF
HVAN
SESV
KMES
AYKT
HFLP
IRCS
RNKR
RNVN
NALR
TTTT
IISE
HKNW
PIET
ILAD
RHAP
RHFH
RHFD
LHQT
RQAQ
LNHR
ERQR
SWSW
TRLI
CQYS
LSGY
HRTK
RRMD
RDMC
RPMC
RRMH
IMTG
GAKE

one-hybrid fitness for binding parS DNA, 1.02:
RCTG
RMTG

one-hybrid fitness for binding parS DNA, 0.819:
RNKT

one-hybrid fitness for binding parS DNA, 0.938:
RTSS

one-hybrid fitness for binding parS DNA, 0.249:
RETG

one-hybrid fitness for binding parS DNA, 0.699:
RRTG

one-hybrid fitness for binding parS DNA, 0.25:
RQAF

one-hybrid fitness for binding parS DNA, 0.334:
RERC

one-hybrid fitness for binding parS DNA, 0.234:
RIMD

one-hybrid fitness for binding parS DNA, 1:
RTYS
RCYC
RTTG
RSTG

one-hybrid fitness for binding parS DNA, 0.625:
RRMC

one-hybrid fitness for binding parS DNA, 0.22:
RTWD

one-hybrid fitness for binding parS DNA, 0.947:
RQAC

one-hybrid fitness for binding parS DNA, 0.864:
RHNS

one-hybrid fitness for binding parS DNA, 0.279:
RQFM

one-hybrid fitness for binding parS DNA, 0.422:
RTSN

one-hybrid fitness for binding parS DNA, 0.957:
RSNC

one-hybrid fitness for binding parS DNA, 0.211:
RTPN

one-hybrid fitness for binding parS DNA, 0.863:
RCRC

one-hybrid fitness for binding parS DNA, 0.965:
RYFC
RHFS

one-hybrid fitness for binding parS DNA, 0.941:
RCNC

one-hybrid fitness for binding parS DNA, 0.992:
RLMC

one-hybrid fitness for binding parS DNA, 0.351:
RRTM

one-hybrid fitness for binding parS DNA, 0.816:
RQFC

one-hybrid fitness for binding parS DNA, 0.905:
RKTG

one-hybrid fitness for binding parS DNA, 0.944:
RTHS

one-hybrid fitness for binding parS DNA, 0.931:
RSYC

one-hybrid fitness for binding parS DNA, 0.267:
RYAM

one-hybrid fitness for binding parS DNA, 0.371:
RHAN

one-hybrid fitness for binding parS DNA, 0.877:
RCDC

one-hybrid fitness for binding parS DNA, 0.977:
RFTG

one-hybrid fitness for binding parS DNA, 0.218:
RMTH

one-hybrid fitness for binding parS DNA, 0.313:
RSDN

one-hybrid fitness for binding parS DNA, 0.202:
RNVH

one-hybrid fitness for binding parS DNA, 0.997:
RITG

one-hybrid fitness for binding parS DNA, 0.932:
RSRC

one-hybrid fitness for binding parS DNA, 0.773:
RSDC

one-hybrid fitness for binding parS DNA, 0.27:
RENC

one-hybrid fitness for binding parS DNA, 0.514:
RNVT

one-hybrid fitness for binding parS DNA, 0.976:
RCMC

one-hybrid fitness for binding parS DNA, 1.05:
RTWS

one-hybrid fitness for binding parS DNA, 0.291:
RLMH

one-hybrid fitness for binding parS DNA, 0.229:
RLMP

one-hybrid fitness for binding parS DNA, 0.271:
RTWP

one-hybrid fitness for binding parS DNA, 0.281:
RSRF

one-hybrid fitness for binding parS DNA, 0.406:
RSYN

one-hybrid fitness for binding parS DNA, 1.03:
RLTG

one-hybrid fitness for binding parS DNA, 0.477:
RTTY

one-hybrid fitness for binding parS DNA, 0.933:
RHAS

one-hybrid fitness for binding parS DNA, 0.398:
RQFY
